Experimental findings from PubChem BioAssay AID449728 (The Scripps Research Institute Molecular Screening Center, 2010) are described below.

Molecules are shown by their SMILES. Screen size: about 330,000 compounds; about 900 (0.27%) were called active.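 Rule for the calls: active = inhibition above the campaign's mean inhibition across all tested compounds plus 3 SD (cut at about 9.9% in these data); inactive = the rest.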 The entries come from a sample that favours actives as a whole.

This experiment can be described thus: E. coli V3065 growth inhibition, primary screen, counter-screen for AddAB inhibitor project, absorbance, OD600 (AID 449728).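 Note: uninfected addAB+ strain grown without phage in ampicillin broth; 0% = DMSO wells and 100% = ciprofloxacin 0.95 µg/ml wells.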 The settings on record: 18 h, at 11.9 µM, stronger effect = higher value.
Broadly, the inhibition is the relative decrease from the control value, in per cent. As for `CC[C@H]1OC(=O)[C@H](C)[C@@H](O[C@H]2C[C@@](C)(OC)[C@@H](O)[C@H](C)O2)[C@H](C)[C@@H](O[C@@H]2O[C@H](C)C[C@H](N(C)C)[C@H]2O)[C@](C)(O)C[C@@H](C)[C@@H]2N[C@@H](COCCOC)O[C@H]([C@H]2C)[C@]1(C)O`, the inhibition is 39.7% (active).
With `CN1C(=O)c2ccc(C(=O)Nc3ccc(Br)cn3)cc2C1=O`, the inhibition was -2.73% (inactive).
With `CC(=O)N(O)CCCCCNC(=O)CCC(=O)N(O)CCCCCNC(=O)CCC(=O)N(O)CCCCCNC(=O)CCC(=O)O` the figure was 25.5% (active).
With `O=C(CN1C(=O)COc2ccc(Cl)cc21)N1CCOCC1`, the inhibition is 1.26% (inactive).
Then `O=C(O)CCCC(=O)Nc1ccc(Oc2cccc(C(F)(F)F)c2)nc1`, with 1.79% (inactive).
Then `C=CCn1c(SCC(N)=O)nnc1-c1cc2c(s1)CCC(CC)C2` (stereo not drawn), with 1.3% (inactive); and `COc1ccc(C(=O)/C=C/c2cccnc2)c(OC)c1`, with -1.21% (inactive).
Then `O=C(COC(=O)c1cc(S(=O)(=O)N2CCCCC2)ccc1Cl)NCc1ccco1`, with -0.84% (inactive); and `CCOC(=O)N1CCN(Cc2nc3cc(NC(=O)CC)ccc3n2CC)CC1`, with -0.18% (inactive).
For the molecule `O=C(CCCN1C(=O)CCC1=O)Nc1ccc(Cl)c(C(F)(F)F)c1`, the inhibition is -1.92% (inactive).
For `COc1ccc(C(=O)COC(=O)c2ccc3ccccc3n2)cc1`, the inhibition was 0.25% (inactive).
As to `COc1ccc(/C=C/C(=O)c2cc(Br)ccc(=O)c2O)cc1`, the inhibition is 10.9% (active).
Then `C[N+]1(CCNC(=O)/C=N/O)CCCCC1`, with -1.11% (inactive).
Then `COc1ccccc1NC(=S)N1CCN(c2ccc(F)cc2)CC1`, with -1.81% (inactive); and `CCOc1ccc(/C=C/C(=O)OCC(=O)c2ccccc2OC)cc1OC`, with 2.19% (inactive); and `O=C(NCC1CCCO1)/C(=C/c1ccc(Cl)cc1)NC(=O)c1ccccc1` (stereo not drawn), with 0.6% (inactive).
With `Cn1ccc(=Nc2ccc(NC(=O)c3ccc(N=c4ccn(C)c5ccc([N+](=O)[O-])cc45)cc3)cc2)cc1` the figure was 103% (active); with `COC(=O)CSc1nc2c(c(C3CC=CCC3)c1C#N)CCC2` (stereo not drawn), 0.17% (inactive).
Take `CCOc1cccc(/C=N/NC(=S)NCCN2CCOCC2)c1O`: the inhibition is 0.34% (inactive).
Then `CC(C)(C)NC(=O)COC(=O)c1cc(Cl)ccc1[N+](=O)[O-]`, with 16% (active); and `COc1ccc(C(=O)CC(=O)C(=O)Nc2cc([N+](=O)[O-])ccc2OC)cc1`, with -2.64% (inactive).
In the case of `Cc1cnc(C(=O)OCC(=O)NCCCc2ccccc2)cn1`, the inhibition was -0.78% (inactive).
With `COC(=O)c1sc(SC)c(S(=O)(=O)C(C)C)c1N/N=C(\C#N)S(=O)(=O)c1ccccn1` the figure was -1.95% (inactive).
